The source of these data is the supplement of paper PMC13380429.

Unmarked numbers belong to inactive results.

The assay concerns Vero E6 infected with SARS-CoV-2. Description: SARS-CoV-2 infection rate relative to infected DMSO; higher = more infection, active = 60 or less. Conditions: 24 h.
Regarding `Cn1c(=O)c2[nH]cnc2n(C)c1=O` [aminophylline] (10 µM), the SARS-CoV-2 infection rate was 95%.
The result for `Cc1nc2c(O)cccc2c(=O)[nH]1` (10 µM) reads 114%; that for `CCCC1(CCC)CCC2(CCN(CCCN(CC)CC)C2)CC1` [atiprimod] (0.833333 µM), 82.5%; that for `O=C(Nc1nc2cccc(-c3ccc(CN4CCS(=O)(=O)CC4)cc3)n2n1)C1CC1` [filgotinib] (10 µM), 97%.
Regarding `CC(C)(CO)CCCCCCC(C)(C)CO` [gemcadiol] (10 µM), the SARS-CoV-2 infection rate was 98.5%.
The result for `O=C(Oc1ccc(Br)cc1)N1CCN2CCC1CC2` (10 µM) reads 92%.
Then `Cc1cc(C(=O)Nc2cc(Oc3ccc4nc(NC(=O)C5CC5)cn4n3)ccc2C)n(C)n1` (10 µM), with 102%; and `O=C1NC(=O)C(c2ccccc2[N+](=O)[O-])=C1Nc1ccc(O)c(Cl)c1` (10 µM), with 114%; and `COc1cc2cc(c1Cl)N(C)C(=O)C[C@H](OC(=O)C(C)C)[C@]1(C)O[C@@H]1[C@H](C)[C@@H]1C[C@@](O)(NC(=O)O1)[C@H](OC)/C=C/C=C(\C)C2` [ansamitocin-p-3] (0.833333 µM), with 114%.
Then `O=C(c1cccc(Cl)c1F)N1CCN(Cc2cccc(Nc3nccs3)n2)CC1` (0.833333 µM), with 107%.
